Test system: Vero E6 infected with SARS-CoV-2
Test: inhibition of SARS-CoV-2 cytopathic effect; higher = more antiviral protection, active = above 15
Conditions: 48 h

Measured: inhibition of SARS-CoV-2 cytopathic effect

O=C1CCCC(=O)C1C(=O)c1ccc(C(F)(F)F)cc1[N+](=O)[O-] [nitisinone]
inactive: 1 nM 0.39% | 8.33 nM 0.93% | 100 nM -0.21% | 833.33 nM 0.01% | 10000 nM -1.34%

C=CC(=O)O [acrylate]
inactive: 1 nM 0.49% | 8.33 nM -3.42% | 100 nM -3.82% | 833.33 nM 4.25% | 10000 nM -1.97%

N=C(N)NCCN1CCCCCCC1 [guanethidine]
inactive: 1 nM 1.98% | 8.33 nM 0.59% | 100 nM 4.01% | 833.33 nM 2.31% | 10000 nM 0.3%

O=C(Nc1cccnn1)N1CCC(=Cc2cccc(Oc3ccc(C(F)(F)F)cn3)c2)CC1
inactive: 1 nM 0.89% | 8.33 nM 1.24% | 100 nM -0.76% | 833.33 nM -0.98% | 10000 nM -3.19%

CCn1c(=O)[nH]c2ccccc21
inactive: 1 nM -3.62% | 8.33 nM -3.46% | 100 nM -3.83% | 833.33 nM -3.63% | 10000 nM -3.51%

CCCC(=O)Nc1ccc(OCC(O)CNC(C)C)c(C(C)=O)c1 (stereo not given) [acebutolol]
inactive: 1 nM 4.4% | 8.33 nM 2.88% | 100 nM 3.43% | 833.33 nM -2.09% | 10000 nM 3.92%

CC(C)(C)NC(=O)[C@@H](c1cccnc1)N(C(=O)c1ccco1)c1ccc(C(C)(C)C)cc1
inactive: 1 nM -0.21% | 8.33 nM 1.78% | 100 nM 0.92% | 833.33 nM -2.61% | 10000 nM -3.73%

N=C(NCCC[C@H](N)C(=O)O)N[N+](=O)[O-] [NG-nitro-arginine]
inactive: 1 nM 4.03% | 8.33 nM -0.95% | 100 nM -0.93% | 833.33 nM 0.27% | 10000 nM -0.46%

NCCCCN(Cc1nc2ccccc2[nH]1)[C@H]1CCCc2cccnc21
inactive: 1 nM -0.42% | 8.33 nM -1.96% | 100 nM 0.37% | 833.33 nM -1.81% | 10000 nM 0.08%

CC(C)NC(=O)COc1cccc(-c2nc(Nc3ccc4[nH]ncc4c3)c3ccccc3n2)c1
inactive: 1 nM -1.49% | 8.33 nM -1.42% | 100 nM 0.74% | 833.33 nM 1.37% | 10000 nM 1.49%

NC(=O)OCC(COC(N)=O)c1ccccc1 [felbamate]
inactive: 1 nM 1.11% | 8.33 nM 3.53% | 100 nM -0.7% | 833.33 nM 1.06% | 10000 nM 0.03%

COc1ccc(S(=O)(=O)N(C(C)=O)c2ccccc2/C=C/c2cc[n+]([O-])cc2)cc1
inactive: 1 nM 2.08% | 8.33 nM 0.26% | 100 nM -2.17% | 833.33 nM -2.71% | 10000 nM -2.49%

CCOc1ccccc1OCC1CNCCO1 (stereo not given) [viloxazine]
inactive: 1 nM 5.7% | 8.33 nM 7.03% | 100 nM 7.67% | 833.33 nM 2.71% | 10000 nM 3.05%

COc1ccc(CC(=O)NC(/N=C(\NC#N)Nc2cccc3ncccc23)C(C)(C)C)cc1OC (stereo not given)
inactive: 1 nM -0.32% | 8.33 nM 1.83% | 100 nM 1.99% | 833.33 nM 1.34% | 10000 nM -0.99%

C[C@@H]1C[C@H]2[C@@H]3CCC4=CC(=O)C=C[C@]4(C)[C@@]3(F)[C@@H](O)C[C@]2(C)[C@H]1C(=O)CO [desoximetasone]
inactive: 1 nM -2.66% | 8.33 nM 0.15% | 100 nM -1.47% | 833.33 nM 1.96% | 10000 nM 0.8%

NNCCc1ccccc1 [phenelzine]
inactive: 1 nM 1.22% | 8.33 nM -0.85% | 100 nM -0.27% | 833.33 nM -0.81% | 10000 nM 3%

Nc1ncnc2c1ncn2CCOCP(=O)(O)O [adefovir]
inactive: 1 nM 6.28% | 8.33 nM 4.07% | 100 nM 2.27% | 833.33 nM 0.75% | 10000 nM 2.85%

c1ccc(Oc2nc(NC3CCCCC3)c3[nH]cnc3n2)cc1
inactive: 1 nM 0.79% | 8.33 nM -0.47% | 100 nM -1.37% | 833.33 nM -1.49% | 10000 nM -6.42%

COC(=O)C[C@](O)(CCCC(C)(C)O)C(=O)O[C@@H]1C(OC)=C[C@]23CCCN2CCc2cc4c(cc2[C@H]13)OCO4 [homoharringtonine]
active: 100 nM 26.2%
inactive: 1 nM 1.04% | 8.33 nM 2.85% | 833.33 nM 4.43% | 10000 nM -23.7%

CC[C@H]1OC(=O)[C@H](C)[C@@H](O[C@H]2C[C@@](C)(OC)[C@@H](O)[C@H](C)O2)[C@H](C)[C@@H](O[C@@H]2O[C@H](C)C[C@H](N(C)C)[C@H]2O)[C@](C)(O)C[C@@H](C)CN(C)[C@H](C)[C@@H](O)[C@]1(C)O [azithromycin]
inactive: 1 nM 0.31% | 8.33 nM 1.86% | 100 nM 2% | 833.33 nM 0.56% | 10000 nM 0.92%

Cc1cccc(C)c1NC(=O)C[N+](C)(C)C
inactive: 1 nM -1.32% | 8.33 nM 0.36% | 100 nM 0.02% | 833.33 nM -0.1% | 10000 nM 0.5%

CC#CCn1c(N2CCC[C@@H](N)C2)nc2c1c(=O)n(Cc1nc(C)c3ccccc3n1)c(=O)n2C [linagliptin]
inactive: 1 nM 0.74% | 8.33 nM -3.62% | 100 nM -0.93% | 833.33 nM -3.72% | 10000 nM -11.3%

CC(C)c1ccc2c(c1)CC[C@H]1[C@](C)(CN)CCC[C@]21C [lylamine]
inactive: 1 nM -2.24% | 8.33 nM 0.4% | 100 nM 0.03% | 833.33 nM -2.43% | 10000 nM -18.1%

CC(C)(C)OC(=O)N[C@H]1CCCCC/C=C\[C@@H]2C[C@@]2(C(=O)NS(=O)(=O)C2CC2)NC(=O)[C@@H]2C[C@@H](OC(=O)N3Cc4cccc(F)c4C3)CN2C1=O [danoprevir]
inactive: 1 nM 1.7% | 8.33 nM 1.4% | 100 nM 1.06% | 833.33 nM 0.24% | 10000 nM -1.76%

C/C(=C\C(=O)Nc1ccccc1C(=O)O)c1ccc2ccccc2c1
inactive: 1 nM 3.55% | 8.33 nM 3.85% | 100 nM 1.03% | 833.33 nM 1.37% | 10000 nM -2.89%

c1ccc(C(O[C@@H]2CCCN(CCc3ccc4c(c3)OCO4)C2)c2ccccc2)cc1 [zamifenacin]
inactive: 1 nM 0.36% | 8.33 nM 3.7% | 100 nM 0.93% | 833.33 nM -1.42% | 10000 nM -1.64%

Cc1nnc(C(=O)NC(C)(C)c2nc(C(=O)NCc3ccc(F)cc3)c(O)c(=O)n2C)o1 [raltegravir]
inactive: 1 nM 3.09% | 8.33 nM -0.27% | 100 nM 2.75% | 833.33 nM 1.2% | 10000 nM 1.12%

CCCCN(CCCC)C(=O)CN1C[C@H](c2ccc3c(c2)OCO3)[C@@H](C(=O)O)[C@@H]1c1ccc(OC)cc1 [atrasentan]
inactive: 1 nM 0.53% | 8.33 nM 1.72% | 100 nM 1.15% | 833.33 nM 2.37% | 10000 nM 1.46%

CCC(=O)O[C@H]1[C@H](O[C@@H]2[C@@H](C)[C@H](O[C@H]3C[C@@](C)(OC)[C@@H](O)[C@H](C)O3)[C@@H](C)C(=O)O[C@H](CC)[C@@](C)(O)[C@H](O)[C@@H](C)C(=O)[C@H](C)C[C@@]2(C)O)O[C@H](C)C[C@@H]1N(C)C [erythromycin-estolate]
inactive: 1 nM -0.2% | 8.33 nM 1.07% | 100 nM 2.51% | 833.33 nM 2.85% | 10000 nM -0.99%

CC(=O)NNC(=O)N1Cc2ccccc2Oc2ccc(Cl)cc21
inactive: 1 nM -0.04% | 8.33 nM 1.22% | 100 nM -0.93% | 833.33 nM -0.99% | 10000 nM -2.14%

CN(C)C/C=C(/c1ccc(Br)cc1)c1cccnc1 [zimelidine]
inactive: 1 nM 0.58% | 8.33 nM 1.8% | 100 nM 0.96% | 833.33 nM -1% | 10000 nM -1.69%

CNC(=O)c1cccc(NC(=O)N2CCC(Oc3ccccc3Cl)CC2)c1
inactive: 1 nM 0.48% | 8.33 nM -3.23% | 100 nM -1.17% | 833.33 nM -2.36% | 10000 nM -3.23%

C[C@]12N[C@H](Cc3ccccc31)c1ccccc12 [dizocilpine-(-)]
inactive: 1 nM 1.97% | 8.33 nM 1.82% | 100 nM 1.33% | 833.33 nM 1.1% | 10000 nM -0.44%

O=C1C(O)=C(O)C(=O)C(O)=C1O [tetroquinone]
inactive: 1 nM -0.23% | 8.33 nM 0.57% | 100 nM 1.71% | 833.33 nM -0.73% | 10000 nM -0.73%

COc1c(C)cnc(Cn2cnc3c(Cl)nc(N)nc32)c1C
inactive: 1 nM -0.38% | 8.33 nM 2.24% | 100 nM 0.07% | 833.33 nM 3.31% | 10000 nM 6.01%

Nc1c(Br)cc(Br)cc1CN[C@H]1CC[C@H](O)CC1 [ambroxol]
inactive: 1 nM -4.07% | 8.33 nM -1% | 100 nM -0.99% | 833.33 nM 1.23% | 10000 nM -1.75%

OCCn1cc(-c2cnc3nnn(Cc4ccc5ncccc5c4)c3n2)cn1
inactive: 1 nM 1.37% | 8.33 nM 2% | 100 nM 1.01% | 833.33 nM 2.71% | 10000 nM 2.26%

CC[C@H]1CN2CC[C@H]1C[C@@H]2[C@@H](O)c1ccnc2ccc(OC)cc12 [hydroquinidine]
inactive: 1 nM 2.34% | 8.33 nM 3.2% | 100 nM 0.81% | 833.33 nM 2.84% | 10000 nM 1.57%

O=c1[nH]c(=O)n([C@H]2C[C@H](O)[C@@H](CO)O2)cc1F [floxuridine]
inactive: 1 nM 1.42% | 8.33 nM 1.34% | 100 nM -1.95% | 833.33 nM -2.04% | 10000 nM -4.05%

From the supplement of paper PMC13380429
